Laboratory results published in PubChem BioAssay (NCATS).
Records with an inconclusive call do not appear. Entries that show only a call come without a potency. Calls of active or inactive are those of the source. Calls come from the whole dose curve; as a rule, active = well fitted cell-killing curve with a large enough effect; inconclusive = small, poorly fitted or top-dose-only effect; inactive = flat fitted curve, though single readings scatter.

Test: qHTS of pediatric cancer cell lines to identify multiple opportunities for drug repurposing: Primary screen for Rh18 cells (AID 1347102); note: nearly all actives have a fitted effect of over 65% in size
Details: Rh18 rhabdomyosarcoma viability, CellTiter-Glo luminescence, 48 h; series mostly up to 46 µM
From the text: Drug repurposing or repositioning has been offered as a strategy for drug development in oncology programs. This approach has special potential for childhood cancers and other rare or orphan diseases, where the expected return on new drug development has been a disincentive to pharmaceuticals.
In this project we exploit the poly-pharmacology of drugs to discover new indications via phenotypic screening of a panel of 19 well-characterized cell lines derived from solid tumors seen in children and adolescents. The goal is to identify approved drugs with previously unrecognized anticancer properties that has the potential to reveal new mechanisms and biological processes involved in carcinogenesis or drug resistance. We employed a titration-based paradigm (quantitative high-throughput screening or qHTS), where all compounds were tested at multiple concentrations for their effect on cell viability. Concentration-response curves (CRCs) were derived directly from the primary screen, and both potency and efficacy values were used to identify compounds with robust bioactivity profiles. We screened the NIH Chemical Genomics Center (NCGC) Pharmaceutical Collection (NPC) and Mechanism Interrogation Plate (MIPE) small molecule collections of approved and investigational compounds against these cell lines; and measured metabolically active cells after 48 hours of compound treatment as a proxy for cell viability.
Assay Submitter: Nathalia J. Martinez, National Center for Advancing Translational Sciences, National Institutes of Health, Rockville, MD, USA; email: natalia.martinez@nih.gov
[1] Shen, M et al. Quantitative high-throughput phenotypic screening of pediatric cancer cell lines identifies multiple opportunities for drug repurposing. Oncotarget 2017 Dec 19;9(4):4758-4772. PMID 29435139.
The cells were obtained from University of North Carolina (UNC), Pediatric Preclinical Testing Program (PPT), and Coriell Institute (CI).
qHTS cell viability assay:
Cells were assayed in growth media at a density of 500-1,000 cells/well. Five microliters of cells were dispensed into 1,536-well, white, solid-bottom, TC-treated plates (Greiner Bio One) using a multidrop dispenser and incubated at 37 degrees C, 5% CO2, under a humidified atmosphere for 5 hours. Twenty-three nanoliters of compounds and controls (neutral control DMSO or positive control bortezomib at final concentration of 2.3 µM) were subsequently transferred by Kalypsys pintool. For primary screens, the MIPE collection was tested at 11-point dilutions (final concentrations range from 0.78 nM to 46 µM) and the NPC collection at 8-point dilutions (final concentrations range from 0.59 nM to 46 µM). Compounds tested in follow-up screens were assayed at 11-point dilutions. Cells were incubated for 48 hours, followed by addition of 3 µL of CellTiter-Glo (Promega). After a 15 min incubation at room temperature, samples were analyzed for luminescence intensity using a ViewLux High-throughput CCD imager equipped with clear filters.
For `COP(=S)(OC)SCN1C(=O)c2ccccc2C1=O`, the Potency was “inactive”. With `COP(=S)(OC)Oc1ccc(SC)c(C)c1` the Potency was “inactive”. With `CCN(CC)CCc1c[nH]c2ccccc12` the Potency was “inactive”. With `O=C(Nc1ccc(Br)cc1)c1cc(Br)cc(Br)c1O` the Potency was “inactive”. For `c1ccc(CN2CCNCC2)cc1`, the Potency was “inactive”. With `c1ccc(N2CCNCC2)cc1` the Potency was “inactive”. With `Nc1ccccc1` the Potency was “inactive”. For `NCCc1ccc(O)cc1`, the Potency was “inactive”. For `C[C@]12CC[C@@H]3c4ccc(OC(=O)N(CCCl)CCCl)cc4CC[C@H]3[C@@H]1CC[C@@H]2O`, the Potency was “inactive”. In the case of `Nc1ccccc1C(=O)O`, the Potency is reported as “inactive”. For `O=C1OC(CCN2CCCCC2)OC1(c1ccccc1)c1ccccc1` (stereo not given), the Potency was “inactive”. For `CC(C)(N)Cc1ccccc1Cl`, the Potency was “inactive”. With `C[C@@H](N)[C@@H](O)c1ccccc1` the Potency was “inactive”. For `Clc1ccccc1N1CCNCC1`, the Potency was “inactive”. With `Clc1ccc(C(c2ccc(Cl)cc2)C(Cl)(Cl)Cl)cc1` the Potency was “inactive”. In the case of `C=CCC1([C@H](C)CCC)C(=O)NC(=O)NC1=O`, the Potency is reported as “inactive”. For `COc1ccc2c3c1O[C@H]1[C@H](O)CC[C@H]4[C@@H](C2)N(C)CC[C@@]341`, the Potency was “inactive”. For `CC(=O)NC1CCSC1=O` (stereo not given), the Potency was “inactive”. For `C[C@]12CC[C@H]3[C@@H](CCC4=CC(=O)CC[C@@H]43)[C@@H]1CC[C@@H]2OC(=O)CCC1CCCCC1`, the Potency was “inactive”. In the case of `Cc1ncsc1CCCl`, the Potency is reported as “inactive”. In the case of `C=CCN1C[C@H](C)N([C@H](c2ccc(C(=O)N(CC)CC)cc2)c2cccc(OC)c2)C[C@H]1C`, the Potency is reported as “inactive”. In the case of `CC(C)(C)NCC(O)c1cc(Cl)c(N)c(C(F)(F)F)c1` (stereo not given), the Potency is reported as “inactive”. For `CC(C)c1cccc(C(C)C)c1O`, the Potency was “inactive”. For `CC(C)C[C@H](CN)CC(=O)O`, the Potency was “inactive”. For `CN1C(=O)COc2c(C(=O)NC3CN4CCC3CC4)cc(Cl)cc21` (stereo not given), the Potency was “inactive”. For `CC1(C)C(C=C(Cl)Cl)C1C(=O)OC(C#N)c1cccc(Oc2ccccc2)c1` (stereo not given), the Potency was “inactive”. In the case of `NC(=O)c1cc([N+](=O)[O-])cc([N+](=O)[O-])c1`, the Potency is reported as “inactive”. For `CN1CC[C@]23c4c5ccc(O)c4O[C@H]2[C@@H](O)C=C[C@H]3[C@H]1C5`, the Potency was “inactive”. With `O=C1OC(c2ccc(O)c(S(=O)(=O)O)c2)(c2ccc(O)c(S(=O)(=O)O)c2)c2c(Br)c(Br)c(Br)c(Br)c21` the Potency was “inactive”. In the case of `CNCC(=O)c1ccc(O)c(O)c1`, the Potency is reported as “inactive”. For `CN1C(=O)NC(=O)C(C)(C2=CCCCC2)C1=O` (stereo not given), the Potency was “inactive”. For `CN(C)CCc1c[nH]c2cccc(OP(=O)(O)O)c12`, the Potency was “inactive”. For `CCCCC/C=C\C/C=C\C/C=C\C/C=C\CCCC(=O)NCC(=O)O`, the Potency was “inactive”. In the case of `C[N+]1(CCF)[C@@H]2CC[C@H]1CC(OC(=O)C(O)(c1ccccc1)c1ccccc1)C2` (stereo not given in full), the Potency is reported as “inactive”. For `O=c1oc2ccccc2c(O)c1Cc1c(O)c2ccccc2oc1=O`, the Potency was “inactive”. For `COC(=O)C(Cl)C(=O)OC`, the Potency was “inactive”. With `Oc1ccc(Cl)cc1` the Potency was “inactive”. For `CCN(CCO)CCn1c(Cc2ccccc2)nc2c1c(=O)n(C)c(=O)n2C`, the Potency was “inactive”. In the case of `C[C@]12CCC(=O)C=C1CC[C@@H]1[C@@H]2CC[C@@]2(C)[C@H]1CC[C@]2(C)O`, the Potency is reported as “inactive”. In the case of `O=P1(N(CCCl)CCCl)NCCCO1` (stereo not given), the Potency is reported as “inactive”.
